Assay results as given in PubChem BioAssay AID1159580 (chemical genetic matrix, 2015).
Several values for one entry are separate records, joined by “and”; a condition that tells them apart may be missing. Identical values can stand only once. Hit rate of the full screen: of about 5,500 compounds, about 2,000 (36%) were called active. Roughly 18% stayed inconclusive and do not appear here. Some of the results follow. A number with no mark means an inactive call. Cut-off read from the data, not from the text of the source: active = normalized growth mostly below about 0.91 (no sharp cut-off); inconclusive = no clear call, values can overlap the other calls; inactive = mostly above about 0.92.

Test: chemical genetic growth profiling, strain panel (AID 1159580);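 note: tested at 20 µM; growth read once vehicle control cultures reached saturation at 30 °C; 1 = growth at the plate median or of vehicle wells; lower values mean less growth of the strain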
Conditions: S. cerevisiae deletion strains, growth OD

CC(=O)OC1CCC2C3CCc4cc(O)ccc4C3CCC12C (stereo not given)
normalized growth (locus YAL021C, strain ccr4, active compounds read low): 0.975
normalized growth (locus YAL026C, strain drs2, active compounds read low): 0.96
normalized growth (locus YAL030W, strain snc1, active compounds read low): 0.984
normalized growth (locus YBL061C, strain skt5, active compounds read low): 0.893 (active)
normalized growth (locus YBR009C, strain hhf1, active compounds read low): 0.969
normalized growth (locus YBR021W, strain FUR4, active compounds read low): 0.934
normalized growth (locus YBR023C, strain chs3, active compounds read low): 0.881 (active)
normalized growth (locus YBR171W, strain sec66, active compounds read low): 0.996
normalized growth (locus YBR229C, strain ROT2, active compounds read low): 1.01
normalized growth (locus YBR231C, strain swc5, active compounds read low): 0.966
normalized growth (locus YBR279W, strain paf1, active compounds read low): 0.979
normalized growth (locus YCL011C, strain gbp2, active compounds read low): 0.929
normalized growth (locus YCL016C, strain dcc1, active compounds read low): 0.954
normalized growth (locus YCL029C, strain bik1, active compounds read low): 0.99
normalized growth (locus YCL061C, strain MRC1, active compounds read low): 0.984
normalized growth (locus YCL069W, strain vba3, active compounds read low): 1.02
normalized growth (locus YCR088W, strain abp1, active compounds read low): 0.957
normalized growth (locus YDL005C, strain med2, active compounds read low): 0.973
normalized growth (locus YDL035C, strain GPR1, active compounds read low): 0.973
normalized growth (locus YDL040C, strain nat1, active compounds read low): 1.01
normalized growth (locus YDL074C, strain BRE1, active compounds read low): 0.827
normalized growth (locus YDL101C, strain DUN1, active compounds read low): 0.98
normalized growth (locus YDL134C, strain PPH21, active compounds read low): 0.973
normalized growth (locus YDL185W, strain tfp1, active compounds read low): 1.02
normalized growth (locus YDL192W, strain arf1, active compounds read low): 1.03
normalized growth (locus YDR001C, strain nth1, active compounds read low): 0.999
normalized growth (locus YDR069C, strain doa4, active compounds read low): 0.957
normalized growth (locus YDR101C, strain arx1, active compounds read low): 1
normalized growth (locus YDR137W, strain rgp1, active compounds read low): 0.797 (active)
normalized growth (locus YDR150W, strain NUM1, active compounds read low): 1.01
normalized growth (locus YDR159W, strain sac3, active compounds read low): 0.842 (active)
normalized growth (locus YDR162C, strain NBP2, active compounds read low): 1
normalized growth (locus YDR195W, strain ref2): 0.746 (active)
normalized growth (locus YDR297W, strain sur2, active compounds read low): 0.993
normalized growth (locus YDR318W, strain mcm21, active compounds read low): 1
normalized growth (locus YDR334W, strain swr1, active compounds read low): 1.01
normalized growth (locus YDR335W, strain msn5, active compounds read low): 0.921
normalized growth (locus YDR388W, active compounds read low): 0.997
normalized growth (locus YDR392W, strain spt3, active compounds read low): 0.608 (active)
normalized growth (locus YDR502C, strain sam2, active compounds read low): 0.991
normalized growth (locus YEL003W, strain gim4, active compounds read low): 0.993
normalized growth (locus YEL037C, strain rad23, active compounds read low): 1
normalized growth (locus YEL061C, strain CIN8 (second series), active compounds read low): 0.978
normalized growth (locus YEL061C, strain CIN8, active compounds read low): 0.998
normalized growth (locus YER015W, strain faa2, active compounds read low): 0.981
normalized growth (locus YER016W, strain bim1, active compounds read low): 0.918 (active)
normalized growth (locus YER110C, active compounds read low): 0.995
normalized growth (locus YER111C, strain swi4, active compounds read low): 0.955
normalized growth (locus YER155C, strain BEM2 (second series), active compounds read low): 0.934
normalized growth (locus YER155C, strain BEM2, active compounds read low): 0.913 (active)
normalized growth (locus YER167W, strain BCK2, active compounds read low): 0.988
normalized growth (locus YFR010W, strain ubp6, active compounds read low): 0.963
normalized growth (locus YGL078C, strain dbp3, active compounds read low): 1.01
normalized growth (locus YGL086W, strain mad1, active compounds read low): 0.979
normalized growth (locus YGL167C, strain pmr1, active compounds read low): 0.999
normalized growth (locus YGL173C, strain kem1, active compounds read low): 0.991
normalized growth (locus YGL227W, strain vid30, active compounds read low): 1.01
normalized growth (locus YGL240W, strain doc1, active compounds read low): 0.968
normalized growth (locus YGL248W, strain PDE1, active compounds read low): 0.954
normalized growth (locus YGL253W, strain hxk2, active compounds read low): 0.96
normalized growth (locus YGR078C, strain PAC10, active compounds read low): 0.899
normalized growth (locus YGR135W, strain pre9, active compounds read low): 1.03
normalized growth (locus YGR229C, strain SMI1, active compounds read low): 0.849
normalized growth (locus YGR252W, strain gcn5, active compounds read low): 0.986
normalized growth (locus YHR013C, strain ard1, active compounds read low): 0.985
normalized growth (locus YHR027C, strain rpn1, active compounds read low): 0.975
normalized growth (locus YHR030C, strain SLT2, active compounds read low): 1.01 and 0.911
normalized growth (locus YHR079C, strain IRE1 (second series), active compounds read low): 1
normalized growth (locus YHR079C, strain IRE1, active compounds read low): 0.938
normalized growth (locus YHR094C, strain hxt1, active compounds read low): 1.02
normalized growth (locus YHR129C, strain ARP1, active compounds read low): 1
normalized growth (locus YHR142W, strain chs7, active compounds read low): 0.903
normalized growth (locus YHR200W, strain rpn10, active compounds read low): 1.02
normalized growth (locus YIL066C, strain RNR3, active compounds read low): 0.962
normalized growth (locus YIL073C, strain SPO22, active compounds read low): 0.957
normalized growth (locus YIL125W, strain kgd1, active compounds read low): 1.01
normalized growth (locus YIR030C, strain dcg1, active compounds read low): 1.02
normalized growth (locus YJL092W, strain hpr5, active compounds read low): 0.986
normalized growth (locus YJL095W, strain BCK1 (second series), active compounds read low): 1
normalized growth (locus YJL095W, strain BCK1, active compounds read low): 0.892 and 0.899
normalized growth (locus YJL115W, strain asf1, active compounds read low): 1.01
normalized growth (locus YJL129C, strain trk1, active compounds read low): 0.92
normalized growth (locus YJL134W, strain LCB3, active compounds read low): 1.01
normalized growth (locus YJL154C, strain vps35, active compounds read low): 0.988
normalized growth (locus YJL164C, strain tpk1, active compounds read low): 0.954
normalized growth (locus YJL166W, strain qcr8, active compounds read low): 0.974
normalized growth (locus YJL168C, strain set2, active compounds read low): 1.01
normalized growth (locus YJL187C, strain SWE1 (second series), active compounds read low): 0.944
normalized growth (locus YJR043C, strain POL32, active compounds read low): 0.938
normalized growth (locus YJR066W, strain TOR1, active compounds read low): 0.905
